Measured values published in PubChem BioAssay (NCI).
“And” between values parts separate entries of the source, which are not always exact repeats. Equal entries are not always repeated. Compounds without any hit were thinned out: in the full panel of roughly 83,000, 20% have a hit.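 Single-concentration screen, 48 h exposure, 96-well plates. Endpoint: percent growth. Below 10 = active.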 Values without a mark were called inactive. The source made the active and inactive calls.

What follows are molecules tested on UACC-62 melanoma (assay: NCI-60 one-dose screen, 48 h (100 = growth as untreated, 0 = no growth, -100 = all killed)). Details: 2.5 µM.
Protocol: Growth inhibition of the UACC-62 human tumor cell line is measured as a screen for anti-cancer activity. Cells are grown in 96 well plates and exposed to the test compound for 48 hours. Compounds are tested at a single concentration, which is 10^-5 M for most compounds. The reported endpoint is percent growth (GI% or GIPRCNT), where numbers from 0 - 100% represent growth inhibition, and numbers from -100% - 0 represent cell death. For example, a value of 40 represents 60% growth inhibition. A value of 0 means no net growth occurred over the course of the experiment. A value of -40 indicates 40% of cells at the beginning of the experiment died by the end of the experiment. A value of -100 means all cells are dead at the end of the experiment.
NCI-60 Human Tumor Cell Lines Screen was performed using the standard one-dose NCI protocol, which is described in more detail at https://dtp.cancer.gov/discovery_development/nci-60/default.htm.
Compounds with GIPRCNT values below 10 were considered active. Activity score was based on GIPRCNT using the following formula: […]
Score is 0 for GIPRCNT values of 100 or above, 50 for GIPRCNT values of 0, and 100 for GIPRCNT values of -100.

Q: With `Cc1c(N)nc([C@H](CC(N)=O)NC[C@H](N)C(N)=O)nc1C(=O)N[C@H](C(=O)N[C@H](C)[C@@H](O)[C@H](C)C(=O)N[C@H](C(=O)NCCc1nc(-c2nc(C(=O)NCCC[S+](C)C)cs2)cs1)[C@@H](C)O)C(OC1OC(CO)C(O)C(O)C1OC1OC(CO)C(O)C(OC(N)=O)C1O)c1cnc[nH]1` (stereo partly drawn) as the molecule, how does the growth read?
A: The growth was 43.8%.

Same assay, conditions: 10 µM

Q: With `CC[C@@]1(O)C[C@H](OC2CC(N(C)C)C(O)C(C)O2)c2c(O)c3c(c(O)c2[C@H]1OC1CC(N(C)C)C(O)C(C)O1)C(=O)c1cccc(O)c1C3=O` (stereo partly drawn) as the molecule, how does the growth read?
A: The growth was -63.2% (active).

Q: How did the growth turn out when `Oc1cc[c]([Hg][Cl])cc1` was run?
A: Its growth is 92.1%.

Q: How did the growth turn out when `COC1CC(CC2CCC(C)C(C(C)C(=O)O)O2)OC2(OC(C)(C3CCC(C)(C4OC(C5OC(O)(CO)C(C)CC5C)CC4C)O3)CC2C)C1C` (stereo not drawn) was run?
A: The growth was -98.8% (active).

Q: For `COc1ccccc1/C=C(/C)[N+](=O)[O-]`, which growth is on record?
A: Its growth is 58.1% and 103%.

Q: For `CC1=C(CO)C2=C(C)C3(CC3)[C@@](C)(O)C(=O)C2=C1`, which growth is on record?
A: Its growth is -81.5% (active).

Q: `CO[C@H](/C(C)=C/C=C/C(C)=C/c1coc(C)n1)[C@H](C)[C@H]1C[C@@H](O)[C@@]2(C)O[C@H]2/C=C/[C@@H](C)[C@@H]2C[C@@H](CC(=O)O2)C[C@H]2O[C@@H]2C(=O)O1` was tested. Which growth did it give?
A: The growth was 8.74% (active).

Q: With `CCCCCCCCCCCC1CCCC(C)N1` (stereo not drawn) as the molecule, how does the growth read?
A: Its growth is 88.2%.

Q: With `CN1CCN(c2ccc([N+](=O)[O-])c3no[n+]([O-])c23)CC1` as the molecule, how does the growth read?
A: The growth was -58.8% (active).

Q: Which growth does the source give for `CCC1(O)CC(OC2CC(N(C)C)C(OC3CC4OC5CC(=O)C(C)OC5OC4C(C)O3)C(C)O2)c2c(cc3c(c2O)C(=O)c2c(O)ccc(O)c2C3=O)C1C(=O)OC` (stereo not drawn) here?
A: The growth was -72.5% (active).

Q: For `S=C(SSC(=S)N1CCCCC1)N1CCCCC1`, which growth is on record?
A: Its growth is 96.7%.

Q: With `COc1cccc2c1cc([N+](=O)[O-])c1c(C(=O)O)cc3c(c12)OCO3` as the molecule, how does the growth read?
A: The growth was 84.3% and 96.5%.

Q: For `CC1=C2C(=O)[C@H]3[C@@H](CC=C4C[C@@H](O)CC[C@@]43C)[C@@H]2CC[C@]12O[C@@H]1C[C@H](C)CN[C@H]1[C@H]2C`, which growth is on record?
A: The growth was 112%.

Q: Which growth does the source give for `COC1=C(C)C(=O)C2=C(C1=O)C(CO)N1C(C#N)C3CC4C(C1C2N1CCOC41)N3C` (stereo not drawn) here?
A: The growth was -81.2% (active).

Q: `Cc1ccc(C(=O)OC(C(=O)O)C(OC(=O)c2ccc(C)cc2)C(=O)O)cc1` (stereo not drawn) (tested in a mixture with another compound) was tested. Which growth did it give?
A: The growth was 45%.

Q: Which growth does the source give for `CC[C@](O)(C(=O)O)c1cc2n(c(=O)c1CO)Cc1cc3ccccc3nc1-2` here?
A: The growth was -68.6% (active).

Q: For `O=C1c2ccccc2C(=O)C(Cl)C1Cl` (stereo not drawn), which growth is on record?
A: Its growth is 70.9%.

Q: With `COc1ccc(OC)c(/C=C/[N+](=O)[O-])c1` as the molecule, how does the growth read?
A: Its growth is -22.3% (active).

Q: For `NCCc1ccc(OCc2ccccc2)c(OCc2ccccc2)c1`, which growth is on record?
A: Its growth is 95.9%.

Q: How did the growth turn out when `CC[n+]1c(-c2ccccc2)c2cc(N)ccc2c2ccc(N)cc21` was run?
A: Its growth is -81.3% (active).

Q: How did the growth turn out when `Cc1cc(N=Nc2ccccc2C)ccc1N` was run?
A: The growth was 74%.

Q: With `C[C@H]1CCC/C=C/[C@@H]2C[C@H](O)C[C@H]2[C@H](O)/C=C/C(=O)O1` as the molecule, how does the growth read?
A: Its growth is 20.9%.

Q: Which growth does the source give for `CCOC(=O)C(NC(=O)C(Cc1ccc(N(CCCl)CCCl)cc1)NC(C)=O)C(C)C` (stereo not drawn) here?
A: Its growth is 83.1%.

Q: With `CC(=O)O[C@H]1C[C@@H]2OC3C=C(C)CCC3(C)[C@@]1(C)[C@@]21CO1` (stereo partly drawn) as the molecule, how does the growth read?
A: Its growth is -16.6% (active) and -10.1% (active).

Q: How did the growth turn out when `CCC(=O)OC1CCn2c1nc1c2C(=O)C(C)=C(N2CC2)C1=O` (stereo not drawn) was run?
A: Its growth is -67.8% (active).

Q: Which growth does the source give for `CC[C@@]1(O)C(=O)OCc2c1cc1n(c2=O)Cc2cc3ccccc3nc2-1` here?
A: Its growth is -49.1% (active).

Q: With `C[C@]12CC[C@H](O)CC1=CC[C@@H]1[C@@H]2CC[C@]2(C)C(=O)CC[C@@H]12` as the molecule, how does the growth read?
A: The growth was 92.9%.

Q: For `Oc1cccc2cccnc12`, which growth is on record?
A: Its growth is 97.2% and 94.1%.

Q: `CC[C@@]1(O)C[C@H](OC2CC(N(C)C)C(OC3CC(O)C(OC4CCC(=O)C(C)O4)C(C)O3)C(C)O2)c2c(cc3c(c2O)C(=O)c2c(O)ccc(O)c2C3=O)[C@H]1C(=O)OC` (stereo partly drawn) was tested. Which growth did it give?
A: The growth was -72.9% (active).

Same assay, conditions: 25 µM

Q: For `Cc1c(N)nc([C@H](CC(N)=O)NC[C@H](N)C(N)=O)nc1C(=O)N[C@H](C(=O)N[C@H](C)[C@@H](O)[C@H](C)C(=O)N[C@H](C(=O)NCCc1nc(-c2nc(C(=O)NCCC[S+](C)C)cs2)cs1)[C@@H](C)O)C(OC1OC(CO)C(O)C(O)C1OC1OC(CO)C(O)C(OC(N)=O)C1O)c1cnc[nH]1` (stereo partly drawn), which growth is on record?
A: The growth was -42.5% (active) and -100% (active).

Same assay, conditions: 100 µM

Q: With `CC1CCC2(NC1)OC1CC3C4CCC5CC(OC6OC(CO)C(OC7OC(CO)C(O)C(OC8OCC(O)C(O)C8O)C7OC7OC(CO)C(O)C(O)C7O)C(O)C6O)CCC5(C)C4CCC3(C)C1C2C` (stereo not drawn) as the molecule, how does the growth read?
A: The growth was -77.3% (active) and -86.4% (active).

Q: How did the growth turn out when `S=C(SSC(=S)N1CCCCC1)N1CCCCC1` was run?
A: The growth was 2.29% (active).

Q: `COc1cccc2c1cc([N+](=O)[O-])c1c(C(=O)O)cc3c(c12)OCO3` was tested. Which growth did it give?
A: Its growth is -19.4% (active) and 0.694% (active).
